According to PubChem BioAssay (NCATS):
Inconclusive results are not listed. A call without a number means that no potency is given here. Activity calls are given as the source filed them. Calls follow the shape of the dose curve; as a rule, active = well fitted inhibition curve with a large enough effect; inconclusive = small, poorly fitted or top-dose-only effect; inactive = flat fitted curve, though single readings scatter.

Molecular target: Aldehyde dehydrogenase, mitochondrial (Homo sapiens) (UniProt P05091)
Experiment: qHTS for Inhibitors of the Aldehyde Dehydrogenase Family (ALDH2) Primary screen (AID 2061308); also: nearly all actives have a fitted effect of over 55% in size
Details: ALDH2 enzyme inhibition qHTS, 1536-well; series mostly up to 56 µM

SMILES	Potency
COc1cccc(-n2nc(C(=O)O)cc2-c2ccc(C3CCCCC3)c(Cl)c2)c1	inactive
COc1ccc(C#Cc2ccc(C(=O)N3CCC[C@@H](CO)C3)cc2)cc1	inactive
CC1=C(C(=O)Nc2cc(Cl)ccc2Cl)C(c2ccco2)C2=C(CCCC2=O)N1 (centres undefined)	inactive
O=C1CC2(CCCC2)[C@H](O)C(=O)N1CCCCN1CCN(c2ncccn2)CC1	inactive
CC(C)(F)C[C@@H](N[C@@H](c1ccc(-c2ccc(S(C)(=O)=O)cc2)cc1)C(F)(F)F)C(=O)NC1(C#N)CC1	inactive
CC(=O)NC1=NN(C(C)=O)C(C)(c2ccccc2)S1 (centres undefined)	inactive
O=[N+]([O-])c1cn2c(n1)OC[C@@H](OCc1ccc(-c3ccc(OC(F)(F)F)cc3)nc1)C2	inactive
COc1c(C)cnc(Cn2cc(C#CCC(C)(C)O)c3c(Cl)nc(N)nc32)c1C	inactive
COc1ccccc1N1CCN(CC[C@@](C)(C(=O)C2CCCCC2)c2ccccc2)CC1	inactive
CC(C)(C)c1ccc(CNC(=S)NCc2ccc(NS(C)(=O)=O)c(F)c2)cc1	inactive
O=C(Nc1cc(-c2ccccc2)nn1-c1ccccc1F)c1ccc([N+](=O)[O-])cc1	inactive
N#CC(c1ccnc(OCc2ccc(CN3CCOCC3)cc2)n1)c1nc2ccccc2s1 (centres undefined)	inactive
O=C(NCc1cccc(O)c1)c1cc2cc(F)ccc2[nH]1	inactive
CC(C)(C)c1cc(Br)cc([C@H](CC(=O)O)NC(=O)CNC(=O)c2cc(O)cc(NC3=NCC(O)CN3)c2)c1 (some centres undefined)	inactive
COc1cc(Br)c(S(=O)(=O)Nc2ccc(Cl)c(O[C@@H]3CCN(C)C3)c2)cc1OC	inactive
Cc1onc(-c2ccccc2)c1C(=O)N1CCN(c2ccc([N+](=O)[O-])cc2Cl)CC1	inactive
O=C(Nc1ccccc1Br)NC1CCN(c2ccc(C(F)(F)F)cn2)C1 (centres undefined)	inactive
Cc1ccccc1CN1CCn2c1nc1c(c2=O)CN(Cc2ccccc2)CC1	inactive
CC(C)c1ccccc1OC(=O)NCCc1ccc2ccccc2c1	inactive
COC(=O)c1ccc2c(c1)nc(NC(=O)c1ccccc1)n2CCCc1ccccc1	inactive

SMILES	Potency
CCOC(CN1CCN(CC(C)C(=O)c2ccccc2)CC1)c1ccccc1 (centres undefined)	inactive
O=C1NC(=O)C(c2cn3c4c(cccc24)CCC3)C1c1c[nH]c2ccccc12 (centres undefined)	inactive
CCCCc1c(-c2ccc(OC)cc2)[nH]c2nccnc12	inactive
CCOc1ccc(NC(=S)N2CCC(C(O)(c3ccccc3)c3ccccc3)CC2)cc1	inactive
CC1(C)Oc2ncnc(N)c2N=C1c1ccc(C23CCC(CC(=O)O)(CC2)CC3)cc1	inactive
CC1(C)[C@H]2C[C@H](C/C=C\CCCC(=O)O)[C@@H](NC(=O)c3csc4ccc(O)cc34)[C@@H]1C2	inactive
O=c1cc(OCc2ccc(F)cc2)ccn1-c1ccc(OCCN2CCCC2)cc1	inactive
COc1cccc(CN(C(=O)CC(C)(C)C)C2CC(C(=O)N3CCNCC3)N(Cc3ccc4c(c3)OCO4)C2)c1 (centres undefined)	inactive
O=C(Nc1ccccc1)N1CCN(c2nc(-c3ccccc3)ns2)CC1	inactive
CS(=O)(=O)NCC1CCC(Nc2nc3c(s2)CCSc2ccccc2-3)CC1 (centres undefined)	inactive
CCNC(=O)[C@H]1O[C@H](n2cnc3c(NCC(c4ccccc4)c4ccccc4)nc(C(=O)NCCNC(=O)NC4CCN(c5ccccn5)CC4)nc32)[C@H](O)[C@@H]1O	inactive
Cc1cc(-c2nc(-c3ccc(OC(F)(F)F)cc3)no2)nn1Cc1ccnc(N2CCN(C3CC3)CC2)c1	inactive
CN(C)c1nc(NC2CCC(NCCc3ccc(Br)cc3OC(F)(F)F)CC2)nc2ccccc12 (centres undefined)	inactive
Cc1nc(C#Cc2ccnc(Cl)c2)c(C)n1-c1ccc(F)cc1	inactive
COc1ccc(CCc2nc3cc(-c4c(C)noc4C)ccc3n2C[C@H](C)N2CCOCC2)cc1Cl	inactive
Cc1ccccc1NC(=O)Nc1ccc(CN2C(=O)N([C@@H](CC(C)C)C(=O)N[C@@H](CC(=O)O)c3ccccc3)C(=O)C2(C)C)cc1	inactive
CC(C)(C)c1ccc(S(=O)(=O)NCc2ccc(C(=O)Nc3cccnc3)cc2)cc1	inactive
CCOC(=O)c1sc(NC(=O)[C@H](C(C)C)n2c(=O)[nH]c3ccccc3c2=O)nc1C	inactive
Cn1ncnc1COc1nn2c(-c3cc(F)ccc3F)nnc2cc1C(C)(C)C	inactive
